Screening results: PubChem BioAssay, several laboratories
CYP2C9 inhib – human CYP2C9 inhibition. P11712. CYP2C9 Supersomes, luciferin-H conversion, luminescence. inhibition, % at 5 µM. 96,000 compounds, 20% hits;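 active means blocking of liver enzyme CYP2C9 beyond about 50% at 5 µM, limit read from the data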
Target sequence (P11712 whole entry, looked up): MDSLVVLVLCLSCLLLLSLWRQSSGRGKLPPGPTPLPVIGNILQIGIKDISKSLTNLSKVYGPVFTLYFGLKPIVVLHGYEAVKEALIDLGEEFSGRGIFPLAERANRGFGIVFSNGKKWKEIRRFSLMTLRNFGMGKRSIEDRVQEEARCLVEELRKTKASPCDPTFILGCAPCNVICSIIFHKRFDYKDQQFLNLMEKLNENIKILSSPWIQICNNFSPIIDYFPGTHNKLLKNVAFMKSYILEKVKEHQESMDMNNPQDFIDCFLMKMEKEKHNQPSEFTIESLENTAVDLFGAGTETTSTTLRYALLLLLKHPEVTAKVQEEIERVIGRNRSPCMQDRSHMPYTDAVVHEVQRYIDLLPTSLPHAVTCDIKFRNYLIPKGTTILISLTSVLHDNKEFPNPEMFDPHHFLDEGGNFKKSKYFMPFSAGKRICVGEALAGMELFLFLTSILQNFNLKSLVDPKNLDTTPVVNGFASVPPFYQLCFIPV
sEH inh – inhibitors of human soluble epoxide hydrolase. P34913. recombinant human sEH enzymatic activity assay. inhibition, % at 2 µM. 91,000 compounds, 0.34% hits. AID 707; in the data active means inhibition above about 80%
CYP2C19 activ – increases human CYP2C19 enzyme activity; P33261; recombinant CYP2C19, luciferin-H EGE luminescence; hits give high values; 0 = fully inhibited enzyme, 1 = untreated enzyme; activation factor at 5 µM; 96,000 tested, under 10 active;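 active means activation factor of at least 2 at 5 µM in the primary screen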
CYP2C19 inhib – inhibitors of human CYP2C19 | P33261 | CYP2C19 Supersomes, luciferin-H EGE luminescence, 30 min | inhibition, % at 5 µM | 96,000 compounds, 21% hits;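 active means CYP2C19 inhibition above a set limit at 5 µM in the primary screen, cut at about 50% in these data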
sEH activator – increases human soluble epoxide hydrolase activity; P34913; purified human sEH enzymatic activity, activator screen; activation, % at 2 µM; 91,000 compounds, 0.04% hits; AID 717; in the data active means activation above about 37%
CYP2C9 activ – increases human cytochrome P450 2C9 activity; P11712; activation factor at 5 µM; recombinant CYP2C9, luciferin-H conversion, luminescence; hits give high values; factor 1 = untreated enzyme, 0 = blocked; 96,000 compounds, 1.4% hits; AID 1024;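 active means activation factor of 2 or more for CYP2C9 at a 5 µM dose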
A number is an active result; 0 = inactive; - = no result shown. The list is not random: actives were taken first. Their share in the collection is about 27%.

SMILES	CYP2C9 inhib	sEH inh	CYP2C19 activ	CYP2C19 inhib	sEH activator	CYP2C9 activ
O=C(COc1ccc(Br)cc1)N1CCC(c2ccccc2)C1 (stereo not drawn)	0	0	0	88	0	0
O=[N+]([O-])c1ccc(O)c(-c2nc(-c3ccccc3)c(-c3cccs3)[nH]2)c1	92.5	0	0	0	0	0
CCn1c(SCC(=O)c2ccc3c(c2)OCCO3)nnc1-c1ccco1	0	0	0	96	0	0
O=C(c1ccccc1OCc1ccccc1Br)N1CCN(c2ncccn2)CC1	99	0	0	97	0	0
CCOC(=O)c1[nH]c(C)c(C(=O)NC2CCCCCC2)c1C	-	0	-	-	0	-
O=c1c2ccsc2ncn1Cc1ccccc1F	0	0	0	0	0	0
O=C(c1cnc2sccn2c1=O)N(Cc1ccccc1)c1ccccn1	50	-	0	0	-	0
COC(=O)C(O)(CC(=O)Nc1ccc(OC(F)(F)F)cc1)C(F)(F)F (stereo not drawn)	0	0	0	0	0	0
CCOC(=O)C1C(=O)NC(N2CCCCC2)=NC1c1ccco1 (stereo not drawn)	0	0	0	0	0	0
Cc1nn(Cc2ccc(Cl)c(Cl)c2)c(C)c1NC(=O)c1cc(CC(C)C)on1	82.1	-	0	73.6	-	0
CS(=O)(=O)N(Cc1ccccc1)c1ccc(C(=O)N2CCc3ccccc3C2)cc1	63	0	0	0	0	0
O=C(O)CCC(=O)N1CCc2cc(S(=O)(=O)N3CCN(c4ccc(F)cc4)CC3)ccc21	0	0	0	0	0	0
Cn1c(SCc2ccccn2)nnc1-c1ccncc1	0	-	0	94.3	-	0
COc1cc2c(cc1OC)-c1nnc(-c3cccs3)n1C(C)(C)C2	-	0	-	-	0	-
CCOC(=O)N1CCN(c2ccc(C(=O)c3ccccc3)cc2F)CC1	86.9	0	0	76.5	0	0
O=C(c1cccnc1)N1CCN(c2c(Cl)cccc2[N+](=O)[O-])CC1	0	0	0	82	0	0
Cc1sc2ncnc(SCC(=O)NNC(=O)COc3cccc4ccccc34)c2c1C	0	0	0	0	0	0
CCN(CC)S(=O)(=O)c1cccc(S(=O)(=O)N2CCCCC2)c1	53.3	0	0	0	0	0
CCCCn1c(SCC(=O)NCc2ccccc2)nc2ccc(N3CCOCC3)cc2c1=O	74.5	0	0	0	0	0
COc1cccc(C2CC(=O)N3CN(c4ccccc4F)CSC3=C2C#N)c1 (stereo not drawn)	84	0	0	68	0	0
CCOc1cc(S(=O)(=O)N(CC)CC)ccc1Br	0	0	0	94.9	0	0
CCOc1cc(C(=O)N2CCN(c3ccc(C(C)=O)cc3)CC2)cc(OCC)c1OCC	0	0	0	0	0	0
COC(=O)c1cc(NS(=O)(=O)c2ccc(N3CCCCC3)c([N+](=O)[O-])c2)cc(C(=O)OC)c1	0	0	0	0	0	0
Cc1nn(-c2ccccc2)c(C)c1/C=N/NC(=O)c1cc(C23CC4CC(CC(C4)C2)C3)[nH]n1	53	0	0	0	0	0
COc1cc2nc(CN(C)Cc3nc4ccccc4c(=O)[nH]3)[nH]c(=O)c2cc1OC	0	0	0	0	0	0
SMILES	CYP2C9 inhib	sEH inh	CYP2C19 activ	CYP2C19 inhib	sEH activator	CYP2C9 activ
Cc1cc(NC(=O)CSc2nnc(Cc3ccccc3)o2)no1	0	0	0	0	0	0
CCN(CC)C(=O)c1cnn(-c2ccccc2)c1NC(=O)c1cccs1	-	0	-	-	0	-
CCn1c(CNC(=O)c2cccs2)nnc1SCC(=O)NCCc1ccccc1	0	0	0	0	0	0
CCCCNCc1cc(Br)c(OCC(=O)N2CCOCC2)c(OC)c1	0	0	0	0	0	0
CCC(=O)Nc1ccc(NC(=O)CSc2nc3cc4c(cc3cc2C)CCC4)cc1	0	0	0	0	0	0
NCCCN1CCOCC1	0	0	0	0	0	0
COc1cc2ccccc2cc1C(=O)O	82	0	0	0	0	0
CCCc1[nH]nc2c1C(c1ccc(OCCN3CCOCC3)c(OCC)c1)C(C#N)=C(N)O2 (stereo not drawn)	0	0	0	0	0	0
O=C(NC(CSCc1ccccc1)C(=O)N/N=C/c1ccc(O)cc1O)c1ccc([N+](=O)[O-])cc1 (stereo not drawn)	0	0	0	0	0	0
O=S(=O)(NCC1CCCO1)c1cccc(S(=O)(=O)N2CCCC2)c1 (stereo not drawn)	0	0	0	0	0	0
CCCCN(N=Nc1nonc1OC)c1nonc1OC	73	0	0	85	0	0
CC1=CCC2C(=O)N(c3ccc(C)cc3)C(=O)C2C1 (stereo not drawn)	0	0	0	63.5	0	0
COc1ccc(C2=C(C=Nc3c(C)n(C)n(-c4ccccc4)c3=O)C(c3ccccc3C)c3ccccc3O2)cc1OC (stereo not drawn)	0	0	0	0	0	0
Cn1cccc1C(=O)NC(=O)CSc1nnc(C2CC2)n1-c1ccccc1	0	0	0	55	0	0
COc1ccc(Cl)cc1NC(=O)CN(C(=O)c1ccco1)C1CCCCC1	0	0	0	0	0	0
CCCOc1ccc(/C=C/C(=O)Nc2ccc([N+](=O)[O-])cc2)cc1	58.6	0	0	0	0	0
COc1cc(CNc2ccc3[nH]c(=O)[nH]c3c2)cc(Br)c1OCC(=O)NC(C)(C)C	0	0	0	51.1	0	0
CCCC(=O)NC(c1ccc(OC)c(OC)c1)c1c(O)ccc2ccccc12 (stereo not drawn)	70.9	0	0	74.0	0	0
CC1CCN(C(=O)C(Cc2ccccc2)n2cccc2)CC1 (stereo not drawn)	0	-	0	93	-	0
Fc1ccccc1N1CCN(Cc2nc(-c3ccc(Cl)cc3Cl)no2)CC1	61.2	0	0	0	0	0
COc1ccc(OC)c(C(=O)CSc2nc3ncccc3[nH]2)c1	90	-	0	79	-	0
Cc1ccc(C)c(NC(=O)CSc2nnc(CSc3nc(C)cc(C)n3)n2Cc2ccco2)c1	51.2	-	0	0	-	0
Cc1ccc(C)c(C(=O)CSc2n[nH]c(C)n2)c1	0	0	0	57	0	0
CNC(=O)CN(C1CCCCC1)S(=O)(=O)c1ccc(F)cc1	0	0	0	65.7	0	0
CC(C)CCNC(=O)Cn1c2c(c(-c3ccccc3Cl)cc1=O)CCC2	62	0	0	0	0	0
SMILES	CYP2C9 inhib	sEH inh	CYP2C19 activ	CYP2C19 inhib	sEH activator	CYP2C9 activ
CSc1nc(N)nc(SCC(=O)c2ccccc2)c1C#N	0	0	0	0	0	0
Cc1cc2c3c(c1C)C1(C(=O)N3C(C)(C)CC2C)C(C#N)=C(N)OC2=C1C(=O)CC(C)(C)C2 (stereo not drawn)	0	0	0	0	0	0
CCN(CC(=O)NC(=O)NC1CCCCC1)Cc1nc2ccccc2c(=O)[nH]1	0	0	0	0	0	0
CCOC(=O)N1CCN(C(=O)CN(c2ccc3c(c2)OCO3)S(C)(=O)=O)CC1	0	0	0	0	0	0
CCOc1ccc(-n2c(=S)sc3c(=O)[nH]c(SCC(=O)NC(C)CC)nc32)cc1 (stereo not drawn)	78	0	0	0	0	0
COc1cc2c(cc1OC)C(c1cccs1)N(C(=O)C(C)C)CC2 (stereo not drawn)	0	-	0	63	-	0
